In PubChem BioAssay (NCI):
The panel holds about 83,000 compounds, 20% with a hit somewhere; the sample as a whole holds those more often.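 Treatment: one concentration, 48 hours, 96-well format. Scoring: percent growth, with anything below 10 considered active.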 Unmarked numbers belong to inactive results. Calls of active or inactive are those of the source.

Key:
Test in all cases: NCI-60 one-dose screen, 48 h (100 = growth as untreated, 0 = no growth, -100 = all killed)
Details in all cases: 10 µM unless noted
T-47D breast = tested on: T-47D breast
MDA-MB-435 melanoma = tested on: MDA-MB-435 melanoma
SW-620 colon = tested on: SW-620 colon
MCF7 breast = tested on: MCF7 breast
HCT-116 colon = tested on: HCT-116 colon
HCC-2998 colon = tested on: HCC-2998 colon
KM12 colon = tested on: KM12 colon
BT-549 breast = tested on: BT-549 breast

SMILES	growth (T-47D breast)	growth (MDA-MB-435 melanoma)	growth (SW-620 colon)	growth (MCF7 breast)	growth (HCT-116 colon)	growth (HCC-2998 colon)	growth (KM12 colon)	growth (BT-549 breast)
CC(=O)Nc1ccc(C(=O)/C=C/c2ccccc2)cc1	74.9%	89.1%	90.4%	24.3%	1.2% (active)	88.7%	22.8%	–
CC(C)OC(=O)NNC(=O)c1ccncc1	106%	109%	98.2%	88%	97.5%	119%	115%	–
C=C(C)[C@@H]1CC[C@]2(C(=O)NCC(=O)O)CC[C@]3(C)[C@H](CC[C@@H]4[C@@]5(C)Cc6c([nH]c7ccccc67)C(C)(C)[C@@H]5CC[C@]43C)[C@@H]12	–	87.1%	85%	81.4%	77.4%	98.4%	88.1%	65.7%
Cn1cc(Nc2nccc(-c3ccc(N4CCCC4)c(C#N)c3)n2)cn1	–	0.731% (active)	14.2%	27.3%	11.5%	59.8%	31.6%	37.7%
COc1ccc(-n2ncn(CCCCCCn3cnn(-c4ccc(OC)cc4)c3=O)c2=O)cc1	–	102%	95.2%	92.7%	94.5%	110%	97%	101%
CO/C(=C1/NC(=O)C(Cc2ccc(O)c(Br)c2)N(C)C(=O)C(C)NC(=O)CCC/C=C(\C)CCC(C)OC1=O)c1ccccc1 (stereo not drawn)	-0.228% (active)	3.86% (active)	18.2%	-17.5% (active)	–	-36.6% (active)	26.9%	–
C#C[C@]1(O)CC[C@H]2[C@@H]3CC=C4c5sc(N=C(N)N)nc5CC[C@]4(C)[C@H]3CC[C@@]21C	1.23% (active)	-55.9% (active)	-47.1% (active)	0.374% (active)	–	-15.9% (active)	-28.6% (active)	–
O=C1C(Cl)C(c2ccccc2Cl)N1n1cnnc1 (stereo not drawn)	–	103%	94.5%	97.4%	96.4%	98.4%	–	97.3%
Cc1ccc(S(=O)(=O)NN/C(N)=N\S(=O)(=O)c2cc(C)c(Cl)cc2SCc2ccccc2)cc1	87.9%	96.4%	96.6%	99.8%	94.6%	107%	97.3%	–
CCn1nc(C#Cc2c(C)ccc3c(Nc4ccc(Cl)cc4)nccc23)c2c(N)ncnc21	–	-26.3% (active)	25%	6.61% (active)	6.73% (active)	31.6%	–	10.5%
O=C(O)c1ccc(CO)o1	105%	109%	104%	84.1%	103%	111%	106%	–
